Screening results (PubChem BioAssay)
Shown are actives, neighbours in structure and some others; about 2.9% of the full set was active somewhere.
LYPLA1 inh – LYPLA1 inhibitors, primary screen, counter-screen for PME1 inhibitor project, biochemical, fluorescence polarization, FP-Rh probe ABPP. recombinant LYPLA1. inhibition, % at 5.9 µM. hit rate 0.16% among 320,000;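 active means inhibition above the mean of all tested compounds plus 3 SD, set per campaign, cut at about 14% in these data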;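 further: inhibitors block serine hydrolase probe labeling of LYPLA1 so polarization falls; 0% = enzyme with DMSO and 100% = wells lacking LYPLA1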
Target sequence (O75608 whole entry, looked up): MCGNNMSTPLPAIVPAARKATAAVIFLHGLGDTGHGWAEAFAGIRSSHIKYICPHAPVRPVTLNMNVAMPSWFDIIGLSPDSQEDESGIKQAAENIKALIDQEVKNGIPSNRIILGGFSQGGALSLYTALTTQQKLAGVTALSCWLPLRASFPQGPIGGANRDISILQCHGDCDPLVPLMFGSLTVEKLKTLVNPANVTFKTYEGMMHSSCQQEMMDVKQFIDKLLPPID
PAFAH1B2 FP inh – PAFAH1B2 enzyme inhibitors, primary screen, biochemical, fluorescence polarization, human | Platelet-activating factor acetylhydrolase IB subunit alpha2 (Homo sapiens), P68402 | recombinant PAFAH1B2, FP-rhodamine activity probe | inhibition, % at 3.39 µM | hit rate 1.2% among 340,000;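 active means inhibition above the mean of all tested compounds plus 3 SD, cut at about 24% in these data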;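 further: 0% = enzyme with DMSO and 100% = wells lacking PAFAH1B2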
PAFAH2 inh – PAFAH2 enzyme inhibitors, primary screen, biochemical, fluorescence polarization, human; Platelet-activating factor acetylhydrolase 2, cytoplasmic (Homo sapiens), Q99487; recombinant PAFAH2, FP-rhodamine activity probe; inhibition, % at 3.39 µM; hit rate 0.99% among 340,000; AID 492956, 2010;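 active means inhibition above the mean over all tested compounds plus 3 SD, cut at about 30% in these data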;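 further: inhibitors block probe labeling of enzyme so polarization drops; 0% = enzyme with DMSO and 100% = wells lacking PAFAH2 protein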
LYPLA2 inh – LYPLA2 inhibitors, primary screen, counter-screen for PME1 inhibitor project, biochemical, fluorescence polarization, FP-Rh probe ABPP; Acyl-protein thioesterase 2 (Homo sapiens), O95372; recombinant LYPLA2; inhibition, % at 5.9 µM; hit rate 0.38% among 320,000;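 active means inhibition above the screen-wide mean plus 3 SD, limit set per campaign, cut at about 26% in these data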;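 further: 0% = LYPLA2 with DMSO and 100% = wells lacking LYPLA2 enzyme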
Target sequence (O95372 whole entry, looked up): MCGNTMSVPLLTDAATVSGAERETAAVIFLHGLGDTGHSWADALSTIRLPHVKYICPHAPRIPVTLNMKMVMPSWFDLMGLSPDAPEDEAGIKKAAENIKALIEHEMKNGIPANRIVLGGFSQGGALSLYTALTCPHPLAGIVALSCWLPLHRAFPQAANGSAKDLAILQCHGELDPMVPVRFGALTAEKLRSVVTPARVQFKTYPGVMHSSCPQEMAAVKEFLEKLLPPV
PAFAH1B3 inh – PAFAH1B3 enzyme inhibitors, primary screen, biochemical, fluorescence polarization, human; AID 492972, 2010; hit rate 0.28% among 340,000; Platelet-activating factor acetylhydrolase IB subunit alpha1 (Homo sapiens), Q15102; recombinant PAFAH1B3, FP-rhodamine probe; inhibition, % at 3.39 µM;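 active means inhibition above the screen-wide average of all tested compounds plus 3 SD, cut at about 25% in these data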;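 further: 0% = enzyme with DMSO only and 100% = wells lacking PAFAH1B3 protein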
pPAFAH FP inh – pPAFAH enzyme inhibitors, primary screen, biochemical, fluorescence polarization, human | Platelet-activating factor acetylhydrolase (Homo sapiens), Q13093 | recombinant pPAFAH, FP-rhodamine probe fluorescence polarization | inhibition, % at 3.39 µM | hit rate 1.5% among 330,000;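 active means inhibition above the mean inhibition across the screen plus 3 SD, cut at about 25% in these data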;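 further: inhibitors block binding of the rhodamine activity-based probe so polarization drops; 0% = enzyme with DMSO and 100% = wells lacking pPAFAH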
Active calls of the source: *; / = no result shown.

SMILES | LYPLA1 inh | PAFAH1B2 FP inh | PAFAH2 inh | LYPLA2 inh | PAFAH1B3 inh | pPAFAH FP inh
Cc1nn(-c2nc3ccccc3s2)c(C)c1Oc1ccccc1O | -15 | -1 | -8 | -19 | 4 | -7
CCOC(=O)C/C(C)=N\Nc1nc(-c2ccccc2)cs1 | -4 | 1 | 3 | -4 | 4 | 26*
O=C(Cc1ccc(S(=O)(=O)N2CCOCC2)s1)Nc1cc(Cl)ccc1Cl | -5 | 1 | 41* | -3 | 11 | 28*
O=C1NC(c2cccs2)C(C(=O)c2ccccc2)C(O)(C(F)(F)F)N1 (stereo unspecified) | 6 | 32* | 3 | 6 | 3 | 0
CC(=O)N1c2ccc(S(=O)(=O)NCCC(=O)NCCc3ccc(Cl)cc3)cc2CC1C (stereo unspecified) | -1 | 9 | -6 | 16 | 5 | 10
O=[N+]([O-])c1ccc(N2CCN(C(=S)NCc3ccc(Cl)cc3)CC2)cc1 | -3 | -1 | -9 | 28* | 5 | -6
NC(=O)C1(N2CCCCC2)CCN(CC(=O)Nc2ccc(Oc3ccccc3)cc2)CC1 | -3 | 2 | 6 | -2 | -8 | 28*
O=C(CSCc1ccccc1)NNC(=S)Nc1cccc(Cl)c1Cl | 5 | 17 | 29 | 11 | 10 | 32*
N/C(=N\OC(=O)c1cccs1)c1ccccc1 | 0 | 2 | 21 | 0 | 7 | 5
Nc1nc(-c2ccc(Br)cc2)cs1 | 4 | 83* | 3 | 10 | 6 | 8
O=C(CSCc1ccc(F)cc1)NCc1ccc2c(c1)OCO2 | -1 | 2 | 2 | 0 | -3 | 12
O=C(CSc1nc(O)c(C(c2ccccc2)c2ccccc2)c(=O)[nH]1)N1CCOCC1 | 1 | 4 | 3 | 7 | 3 | 3
CC(C(=O)O)N(C(=O)c1ccccc1)c1ccc(F)cc1 (stereo unspecified) | 1 | 29* | 0 | 0 | 9 | 5
O=C(NNC(=O)c1ccccc1[N+](=O)[O-])c1ccco1 | -3 | 3 | 7 | -2 | 3 | 6
C=CCn1c(SCC#N)nc2c(c1=O)C(C)(C)Cc1ccccc1-2 | 2 | 25* | 0 | 6 | 2 | 5
CC(C)=CCC/C(C)=C/CNC(=O)CC1C[C@H](C(=O)N2CCOCC2)[C@@]2(C)c3[nH]c4ccccc4c3CCN2C1=O (stereo partly specified) | / | 7 | 9 | / | 2 | 7
O=C(Nc1cc(S(=O)(=O)N2CCCCC2)ccc1Cl)c1ccccc1NS(=O)(=O)c1ccc(F)cc1 | -12 | 30* | 2 | -2 | 18 | 22
O=C(O)c1ccc(N/N=C/c2cn(Cc3ccc(F)cc3)c3ccccc23)cc1 | 2 | 6 | 15 | 10 | 5 | 29*
COc1ccc(NC(=O)Cc2cccs2)c(OC)c1 | 1 | 2 | 2 | 7 | 6 | 4
CCC(=O)Nc1cccc(-c2nc3ccccc3c(=O)o2)c1 | 4 | 0 | 20 | 5 | 6 | -2
Cc1cc(NC(=O)c2ccc(NC(=O)C3CC3)cc2)no1 | 3 | 0 | 0 | 0 | 0 | 8
CCN1C(=O)/C(=C\c2ccncc2)SC1=Nc1ccc(C)c(C)c1 | -3 | 3 | -10 | -1 | 1 | 4
Cc1ccc(C(C)(C)NC(=O)C2CCC(=O)N(Cc3ccccc3F)C2)cc1 (stereo unspecified) | 1 | 2 | 3 | -2 | 0 | -1
Fc1ccccc1C1c2[nH]c3ccccc3c2CCN1CCCn1cccn1 (stereo unspecified) | 1 | 1 | -4 | 0 | 0 | 3
CCCn1c(CCC(=O)O)ccc1-c1ccc(OC)cc1 | 4 | 0 | 10 | -2 | 13 | 20
SMILES | LYPLA1 inh | PAFAH1B2 FP inh | PAFAH2 inh | LYPLA2 inh | PAFAH1B3 inh | pPAFAH FP inh
COC(=O)CCCC1=CC2=CC(=O)C(C)(OC(=O)c3cnc4ccccc4n3)C(=O)C2=CO1 (stereo unspecified) | 20* | / | / | 24 | / | 32*
CN(C)c1ccc(C(=O)OCC(=O)NCCNC(=O)COC(=O)c2ccc(N(C)C)cc2)cc1 | 3 | -3 | 13 | 5 | 15 | 5
C/C(=N\OCC(=O)Nc1cc(C)cc(C)c1)c1ccc2c(c1)OCCO2 | -8 | 1 | 0 | -2 | 0 | 2
N=C1SCC(=O)N1c1ncc(Cc2ccccc2Cl)s1 | / | 16 | 4 | / | -1 | /
O=C(Nc1ccc(Cl)cc1)C1=Cc2ccccc2OC1 | -11 | -3 | -17 | -14 | -1 | -3
O=S(=O)(NC12CC3CC(CC(C3)C1)C2)c1ccc(F)cc1 | -3 | 28* | 0 | -6 | 6 | 3
